According to PubChem BioAssay (NCI):
Compounds without any hit were thinned out: in the full panel of roughly 83,000, 20% have a hit.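 Negative percent growth values reflect cell death: -40 means 40% of the cells present at the start died, and -100 means all died.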 Values without a mark were called inactive. Activity calls are given as the source filed them. The calls were made as follows: active = growth percent below 10; inactive = the rest.

test system: MOLT-4 leukemia; assay: NCI-60 one-dose screen, 48 h (100 = growth as untreated, 0 = no growth, -100 = all killed); settings: 10 µM unless noted

SMILES	growth
COc1ccc(/C=C2\N=C(c3ccccc3)N(C(=O)c3ccccc3O)NC2=O)cc1	48.3%
c1cc2[nH]ncc2cc1-c1nc2ccc3[nH]ncc3c2c2c1CCC2	20.9%
O=C(Oc1ccccc1[N+](=O)[O-])C1CCCN1C(=O)OCc1ccccc1 (configuration not stated)	83.5%
COc1ccc(CCNC2=CC(=O)CCC2)cc1OC	76.2%
O=C(Nc1ccncc1)C(=O)c1cn(S(=O)(=O)c2ccc(Cl)cc2)c2ccccc12	48%
O=C(Nc1cccc(-n2cc(-c3ccncc3)c(-c3ccc(Cl)c(O)c3)n2)c1)Nc1ccc(Cl)c(Cl)c1	7.64% (active)
O=C(Nc1ccncc1)C(=O)c1cn(S(=O)(=O)c2ccccc2F)c2ccccc12	39.1%
O=C(c1ccccc1)C1OC1c1ccc([N+](=O)[O-])cc1 (configuration not stated)	76.2%
Cc1ccc(Cc2c(C=O)nc(N)[nH]c2=O)c2ccccc12	86.8%
CCN(CC)CCOC(=O)C(c1ccccc1)(c1ccccc1)C(C)C	86.7%
COc1ccc(C(=O)N2NC(=O)/C(=C/c3cn(-c4ccccc4)nc3-c3ccccc3)N=C2c2ccccc2)cc1	85%
CC(C)(C)OC(=O)NC(CSCc1ccccc1)C(=O)ON1C(=O)CCC1=O (configuration not stated)	97%
COc1ccc(C2=C(c3cc(OC)c(OC)c(OC)c3)C(=O)CC2)cc1	17.4%
COc1ccc(C(=O)N2NC(=O)/C(=C/c3ccccc3F)N=C2c2ccccc2)cc1	109%
C/C(=C\c1ccc(OCC(=O)O)c(Cl)c1Cl)[N+](=O)[O-]	84.6%
COc1ccc(-c2cc3c(OC)c(OC)c(OC)cc3oc2=O)cc1	64.7%
COc1ccc(Nc2ncccc2C(=O)NCc2cn(Cc3cccc(Oc4ccccc4)c3)nn2)c(OC)c1	40%
CC(=O)Nc1scc[n+]1Cc1ccccc1	94.1%
COc1cc2c(c(OC)c1OC)-c1ccc(N)c(=O)cc1[C@@H](NC(C)=O)CC2	20.7%

SMILES	growth
O=C([O][Sn]([O]C(=O)c1ccccn1)([c]1ccccc1)[c]1ccccc1)c1ccccn1	88.3%
COC(OC)c1ccccc1	108%
Fc1ccc(Nc2nc(NCCNc3ccnc4cc(Cl)ccc34)nc(N3CCOCC3)n2)cc1	25.2%
Cc1ccc(S(=O)(=O)n2cc(C(=O)C(=O)Nc3ccncc3)c3ccccc32)cc1	50.7%
COc1ccc(Nc2ncccc2C(=O)NCc2cn(Cc3cccc(Oc4ccccc4)c3)nn2)cc1	48%
CC1=C(C#N)C(=O)NC(C)C1 (configuration not stated)	116%
Cc1cc(C2=NNC(=O)Cc3cc4c(cc32)OCCO4)cc(C)c1N	52.2%
CCOC(=O)C1=C(C)NC(C)=C(C(=O)OCC)C1(C)C	97%
O=C(Nc1ccncc1)C(=O)c1cn(S(=O)(=O)c2ccc(Br)cc2)c2ccccc12	44.3%
CC1CCC(C)N(C)C1 (configuration not stated)	92.5%
CCC(C)/C(=C\C#N)NCCCN/C(=C/C#N)C(C)CC (configuration not stated)	99.4%
CC1(c2ccc(Cl)cc2)OC(=O)CC(=O)O1	100%
CCN(CC)CCOc1ccc(Cl)c(C)c1	99.8%
Nc1cccc(Cl)c1N	93.1%
O=[N+]([O-])c1cc(Cl)c2[nH]c3c(Cl)cc([N+](=O)[O-])cc3c2c1	-41.8% (active)
CSc1nc2c(c(=O)[nH]1)C(c1ccc(C)cc1)C=C(C(=O)O)N2 (configuration not stated)	119%
COc1cc(/C=C/C(=O)/C=C/c2cc(OC)c3c(c2)OCO3)cc2c1OCO2	91.2%
Oc1ccccc1/C=N/NC(=S)NC1CC2C=CC1C2 (configuration not stated)	56.6%

test system: SR leukemia; assay: as above; settings: 10 µM unless noted

SMILES	growth
COC(=O)c1cccc2c1N(C)c1c(cccc1C(=O)OC)CC2	114%
COc1ccc(/C=C2\N=C(c3ccccc3)N(C(=O)c3ccccc3O)NC2=O)cc1	64%
c1cc2[nH]ncc2cc1-c1nc2ccc3[nH]ncc3c2c2c1CCC2	10.9%
O=C(Oc1ccccc1[N+](=O)[O-])C1CCCN1C(=O)OCc1ccccc1 (configuration not stated)	82.4%
COc1ccc(CCNC2=CC(=O)CCC2)cc1OC	85.9%
O=C(Nc1ccncc1)C(=O)c1cn(S(=O)(=O)c2ccc(Cl)cc2)c2ccccc12	28.3%
O=C(Nc1ccncc1)C(=O)c1cn(S(=O)(=O)c2ccccc2F)c2ccccc12	16.4%
O=C(c1ccccc1)C1OC1c1ccc([N+](=O)[O-])cc1 (configuration not stated)	33.6%
Cc1ccc(Cc2c(C=O)nc(N)[nH]c2=O)c2ccccc12	63.5%
CCN(CC)CCOC(=O)C(c1ccccc1)(c1ccccc1)C(C)C	84%
COc1ccc(C(=O)N2NC(=O)/C(=C/c3cn(-c4ccccc4)nc3-c3ccccc3)N=C2c2ccccc2)cc1	99.9%
CC(C)(C)OC(=O)NC(CSCc1ccccc1)C(=O)ON1C(=O)CCC1=O (configuration not stated)	78.4%
COc1ccc(C2=C(c3cc(OC)c(OC)c(OC)c3)C(=O)CC2)cc1	15.7%
COc1ccc(C(=O)N2NC(=O)/C(=C/c3ccccc3F)N=C2c2ccccc2)cc1	104%
C/C(=C\c1ccc(OCC(=O)O)c(Cl)c1Cl)[N+](=O)[O-]	72.1%
COc1ccc(Nc2ncccc2C(=O)NCc2cn(Cc3cccc(Oc4ccccc4)c3)nn2)c(OC)c1	30.3%
CC(=O)Nc1scc[n+]1Cc1ccccc1	76.6%
COc1cc2c(c(OC)c1OC)-c1ccc(N)c(=O)cc1[C@@H](NC(C)=O)CC2	20%

SMILES	growth
O=C([O][Sn]([O]C(=O)c1ccccn1)([c]1ccccc1)[c]1ccccc1)c1ccccn1	47.6%
COc1ccc(-c2nc3sc(-c4cc(OC)c(OC)c(OC)c4)nn3c2/C=C2/C(=O)Nc3ccc(F)cc32)cc1	18.6%
Cc1ccc(S(=O)(=O)n2cc(C(=O)C(=O)Nc3ccncc3)c3ccccc32)cc1	28.8%
COc1ccc(Nc2ncccc2C(=O)NCc2cn(Cc3cccc(Oc4ccccc4)c3)nn2)cc1	30.8%
CC1=C(C#N)C(=O)NC(C)C1 (configuration not stated)	110%
Cc1cc(C2=NNC(=O)Cc3cc4c(cc32)OCCO4)cc(C)c1N	27.5%
CCOC(=O)C1=C(C)NC(C)=C(C(=O)OCC)C1(C)C	90.6%
O=C(Nc1ccncc1)C(=O)c1cn(S(=O)(=O)c2ccc(Br)cc2)c2ccccc12	26.1%
CC1CCC(C)N(C)C1 (configuration not stated)	88.1%
CCC(C)/C(=C\C#N)NCCCN/C(=C/C#N)C(C)CC (configuration not stated)	90.4%
CC1(c2ccc(Cl)cc2)OC(=O)CC(=O)O1	78.5%
CCN(CC)CCOc1ccc(Cl)c(C)c1	92.3%
Nc1cccc(Cl)c1N	92.5%
O=[N+]([O-])c1cc(Cl)c2[nH]c3c(Cl)cc([N+](=O)[O-])cc3c2c1	2.53% (active)
CSc1nc2c(c(=O)[nH]1)C(c1ccc(C)cc1)C=C(C(=O)O)N2 (configuration not stated)	117%
COc1cc(/C=C/C(=O)/C=C/c2cc(OC)c3c(c2)OCO3)cc2c1OCO2	33.6%
Oc1ccccc1/C=N/NC(=S)NC1CC2C=CC1C2 (configuration not stated)	30.1%
